# For some assays here: Results with a measured potency or affinity are listed apart.
# Experiments:
# Set-up in all cases: scale not given: direction of the effect not stated beside the values
# [1] = target: Protein translocase subunit SecA (Escherichia coli (strain K12)) (UniProt P10408); test: Assay to Identify E. coli SecA ATPase Inhibitors; type: functional; conditions: 30 µM
# [2] = target: T1, Ubiquitin-activating enzyme e1, putative (Leishmania donovani (strain BPK282A1)) (UniProt E9BSI1); test: Leishmania donovani Ubiquitin Activating Enzyme (LdE1); type: functional; conditions: 30 µM
# T1 sequence (whole entry): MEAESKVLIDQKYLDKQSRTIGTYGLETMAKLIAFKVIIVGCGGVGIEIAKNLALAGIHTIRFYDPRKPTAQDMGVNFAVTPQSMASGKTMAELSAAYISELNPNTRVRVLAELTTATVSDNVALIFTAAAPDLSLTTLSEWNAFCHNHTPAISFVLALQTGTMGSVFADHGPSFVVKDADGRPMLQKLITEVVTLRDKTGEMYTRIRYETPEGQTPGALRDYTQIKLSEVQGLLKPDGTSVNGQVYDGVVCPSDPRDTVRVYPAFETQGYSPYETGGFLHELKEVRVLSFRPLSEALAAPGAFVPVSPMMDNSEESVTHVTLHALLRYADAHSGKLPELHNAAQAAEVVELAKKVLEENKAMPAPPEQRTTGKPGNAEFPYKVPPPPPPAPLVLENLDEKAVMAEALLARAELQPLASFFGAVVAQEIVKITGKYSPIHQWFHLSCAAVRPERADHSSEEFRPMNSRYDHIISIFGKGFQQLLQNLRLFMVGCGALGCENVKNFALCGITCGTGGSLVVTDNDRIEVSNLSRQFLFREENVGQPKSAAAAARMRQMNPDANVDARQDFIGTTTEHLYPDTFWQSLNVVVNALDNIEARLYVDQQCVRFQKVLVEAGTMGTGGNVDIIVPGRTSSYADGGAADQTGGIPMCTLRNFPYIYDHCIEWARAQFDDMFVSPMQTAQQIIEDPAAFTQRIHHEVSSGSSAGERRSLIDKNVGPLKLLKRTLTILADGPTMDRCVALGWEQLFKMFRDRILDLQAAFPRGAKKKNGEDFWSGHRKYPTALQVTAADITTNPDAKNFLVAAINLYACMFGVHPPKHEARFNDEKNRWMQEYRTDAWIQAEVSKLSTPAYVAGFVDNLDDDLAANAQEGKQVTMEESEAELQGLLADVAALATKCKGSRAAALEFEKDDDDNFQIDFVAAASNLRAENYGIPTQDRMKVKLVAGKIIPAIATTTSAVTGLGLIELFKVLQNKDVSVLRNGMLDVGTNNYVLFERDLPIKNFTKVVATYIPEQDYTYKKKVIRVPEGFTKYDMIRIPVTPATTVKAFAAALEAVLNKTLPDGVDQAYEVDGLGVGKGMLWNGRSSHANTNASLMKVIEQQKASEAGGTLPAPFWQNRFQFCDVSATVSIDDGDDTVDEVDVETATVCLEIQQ
# [3] = target: AMP-activated protein kinase, AMPK (Homo sapiens) (UniProt P54646+O43741+P54619+Q9UGJ0+Q9Y478+Q13131+Q9UGI9); test: AMP-dependent Kinase enzyme assay. An in vitro enzyme assay that detects ADP turnover that is directly proportional to AMPK activity. This uses naive AMPK that is activated during the assay with MK-8722; type: functional; conditions: 30 µM
# [4] = target: Sialic acid-binding Ig-like lectin 9 (Homo sapiens) (UniProt Q9Y336); test: Hs-Siglec9 ALPHAscreen SOP 20170721; conditions: 10 µM
# Trypanosoma cruzi = test: Trypanosoma cruzi phosphomannomutase and mannose-1-phosphate guanylyltransferase assay; type: functional; conditions: 10 µM
# [5] = target: T2, Arginase-2, mitochondrial (Homo sapiens) (UniProt P78540); test: in vitro enzyme assay to detect the production of urea directly proportional to the activity of Arginase II; type: functional; conditions: 33.3 µM; also: in the data most compounds retested in dose-response had high values
# T2 sequence (whole entry): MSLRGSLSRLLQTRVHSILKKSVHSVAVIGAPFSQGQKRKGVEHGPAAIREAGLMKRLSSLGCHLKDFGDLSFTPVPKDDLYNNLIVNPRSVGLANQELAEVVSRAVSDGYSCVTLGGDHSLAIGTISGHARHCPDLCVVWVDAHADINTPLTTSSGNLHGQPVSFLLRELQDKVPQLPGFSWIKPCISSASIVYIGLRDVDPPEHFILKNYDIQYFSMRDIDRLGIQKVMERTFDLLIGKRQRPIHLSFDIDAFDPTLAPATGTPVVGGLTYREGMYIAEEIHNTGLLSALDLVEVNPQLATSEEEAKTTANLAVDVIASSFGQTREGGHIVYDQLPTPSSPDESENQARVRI
# [6] = target: T3, Proteasome subunit beta (Trypanosoma cruzi) (UniProt O96673); test: Trypanosoma cruzi proteasome chymotrypsin-like activity (TcProtChymo) assay.; also: in the data most compounds retested in dose-response had high values; type: functional; conditions: 9.37 µM
# T3 sequence (whole entry): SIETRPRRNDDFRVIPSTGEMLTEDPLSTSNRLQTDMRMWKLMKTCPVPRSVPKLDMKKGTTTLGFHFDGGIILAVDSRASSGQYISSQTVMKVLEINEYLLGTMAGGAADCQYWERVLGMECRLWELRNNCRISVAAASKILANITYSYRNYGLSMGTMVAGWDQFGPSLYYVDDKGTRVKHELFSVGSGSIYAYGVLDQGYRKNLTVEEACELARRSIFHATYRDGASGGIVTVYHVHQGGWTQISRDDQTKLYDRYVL
# Homo sapiens = species: Homo sapiens; test: To identify inhibition of the IFN signalling (Jak-Stat) pathway via expression of an eGFP reporter gene under the control of an IFN-stimulated response element (ISRE) containing MxA promoter.; type: functional; conditions: 30 µM
# [7] = target: T4, Tyrosyl-tRNA synthetase, putative (Trypanosoma cruzi (strain CL Brener)) (UniProt Q4DSP6); test: Trypanosoma cruzi tyrosyl tRNA synthetase (TcYRS) _High Tyrosine SOP; type: functional; conditions: 30 µM; also: in the data most compounds retested in dose-response had high values
# T4 sequence (whole entry): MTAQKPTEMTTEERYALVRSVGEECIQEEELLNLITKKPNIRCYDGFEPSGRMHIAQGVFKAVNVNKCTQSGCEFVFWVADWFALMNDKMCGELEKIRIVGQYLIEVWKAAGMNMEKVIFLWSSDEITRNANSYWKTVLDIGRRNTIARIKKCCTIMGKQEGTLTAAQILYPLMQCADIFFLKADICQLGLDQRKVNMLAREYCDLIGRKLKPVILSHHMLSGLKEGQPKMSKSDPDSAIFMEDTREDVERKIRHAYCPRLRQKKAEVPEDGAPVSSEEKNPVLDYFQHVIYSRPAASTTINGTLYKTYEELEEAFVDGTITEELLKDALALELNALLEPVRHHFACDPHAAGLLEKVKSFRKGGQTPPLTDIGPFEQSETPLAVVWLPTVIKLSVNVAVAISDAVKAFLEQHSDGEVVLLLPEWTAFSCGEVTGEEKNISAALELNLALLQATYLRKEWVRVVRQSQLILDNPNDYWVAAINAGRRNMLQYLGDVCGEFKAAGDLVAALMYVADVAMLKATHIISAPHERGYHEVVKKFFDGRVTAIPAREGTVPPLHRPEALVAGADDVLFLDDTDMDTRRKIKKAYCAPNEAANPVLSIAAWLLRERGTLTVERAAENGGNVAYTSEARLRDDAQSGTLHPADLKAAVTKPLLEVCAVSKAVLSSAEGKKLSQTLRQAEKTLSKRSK
# [8] = target: T4, Tyrosyl-tRNA synthetase, putative (Trypanosoma cruzi (strain CL Brener)); test: Trypanosoma cruzi tyrosyl tRNA synthetase (TcYRS) SOP; type: functional; conditions: 30 µM
# [9] = target: Chromo domain-containing protein 1 (Saccharomyces cerevisiae (strain ATCC 204508 / S288c) (Baker's yeast)) (UniProt P32657); test: ScCHD-1 Enzyme Inhibition Assay; type: functional; conditions: 30 µM; also: in the data most compounds retested in dose-response had high values
# Chain of Chromo domain-containing protein 1 (Saccharomyces cerevisiae (strain ATCC 204508 / S288c) (Baker's yeast)) (P32657 whole entry, the tested form may be a part): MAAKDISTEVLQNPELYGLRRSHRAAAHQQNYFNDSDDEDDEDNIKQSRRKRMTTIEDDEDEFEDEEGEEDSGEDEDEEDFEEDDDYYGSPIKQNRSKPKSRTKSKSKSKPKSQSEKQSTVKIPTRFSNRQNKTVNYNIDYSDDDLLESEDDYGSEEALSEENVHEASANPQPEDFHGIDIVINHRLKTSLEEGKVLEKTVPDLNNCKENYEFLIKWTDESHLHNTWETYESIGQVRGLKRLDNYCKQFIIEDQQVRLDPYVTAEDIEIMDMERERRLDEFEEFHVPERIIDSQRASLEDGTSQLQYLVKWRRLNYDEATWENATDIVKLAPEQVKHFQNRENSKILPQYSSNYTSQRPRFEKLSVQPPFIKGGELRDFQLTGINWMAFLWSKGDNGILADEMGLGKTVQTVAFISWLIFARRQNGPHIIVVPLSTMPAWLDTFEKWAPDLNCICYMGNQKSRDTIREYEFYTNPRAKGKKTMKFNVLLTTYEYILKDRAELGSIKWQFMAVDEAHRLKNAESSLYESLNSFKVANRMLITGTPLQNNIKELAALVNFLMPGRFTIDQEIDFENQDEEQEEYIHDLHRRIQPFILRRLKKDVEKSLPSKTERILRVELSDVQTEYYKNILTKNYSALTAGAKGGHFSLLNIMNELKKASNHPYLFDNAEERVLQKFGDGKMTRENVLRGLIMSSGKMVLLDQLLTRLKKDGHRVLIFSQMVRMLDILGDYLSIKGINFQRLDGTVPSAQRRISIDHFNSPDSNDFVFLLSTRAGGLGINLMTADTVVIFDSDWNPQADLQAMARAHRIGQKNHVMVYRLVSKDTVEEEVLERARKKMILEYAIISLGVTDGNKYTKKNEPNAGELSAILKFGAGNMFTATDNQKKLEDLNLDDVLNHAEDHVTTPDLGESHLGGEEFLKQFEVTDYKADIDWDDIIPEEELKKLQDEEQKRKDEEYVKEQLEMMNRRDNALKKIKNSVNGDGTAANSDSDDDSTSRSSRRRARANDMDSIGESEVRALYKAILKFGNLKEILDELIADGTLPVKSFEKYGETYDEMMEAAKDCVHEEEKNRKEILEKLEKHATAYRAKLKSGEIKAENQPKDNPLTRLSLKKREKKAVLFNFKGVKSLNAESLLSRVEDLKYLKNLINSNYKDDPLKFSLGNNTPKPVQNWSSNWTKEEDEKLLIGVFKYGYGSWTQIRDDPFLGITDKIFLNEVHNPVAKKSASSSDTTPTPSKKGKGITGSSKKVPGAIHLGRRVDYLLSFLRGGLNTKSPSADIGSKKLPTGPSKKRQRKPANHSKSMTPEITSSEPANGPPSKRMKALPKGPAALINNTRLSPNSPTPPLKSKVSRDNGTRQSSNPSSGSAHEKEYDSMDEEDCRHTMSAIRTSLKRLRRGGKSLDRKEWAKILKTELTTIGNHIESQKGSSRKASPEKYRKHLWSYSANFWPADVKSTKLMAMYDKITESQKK
# Chain of Protein translocase subunit SecA (Escherichia coli (strain K12)) (P10408 whole entry): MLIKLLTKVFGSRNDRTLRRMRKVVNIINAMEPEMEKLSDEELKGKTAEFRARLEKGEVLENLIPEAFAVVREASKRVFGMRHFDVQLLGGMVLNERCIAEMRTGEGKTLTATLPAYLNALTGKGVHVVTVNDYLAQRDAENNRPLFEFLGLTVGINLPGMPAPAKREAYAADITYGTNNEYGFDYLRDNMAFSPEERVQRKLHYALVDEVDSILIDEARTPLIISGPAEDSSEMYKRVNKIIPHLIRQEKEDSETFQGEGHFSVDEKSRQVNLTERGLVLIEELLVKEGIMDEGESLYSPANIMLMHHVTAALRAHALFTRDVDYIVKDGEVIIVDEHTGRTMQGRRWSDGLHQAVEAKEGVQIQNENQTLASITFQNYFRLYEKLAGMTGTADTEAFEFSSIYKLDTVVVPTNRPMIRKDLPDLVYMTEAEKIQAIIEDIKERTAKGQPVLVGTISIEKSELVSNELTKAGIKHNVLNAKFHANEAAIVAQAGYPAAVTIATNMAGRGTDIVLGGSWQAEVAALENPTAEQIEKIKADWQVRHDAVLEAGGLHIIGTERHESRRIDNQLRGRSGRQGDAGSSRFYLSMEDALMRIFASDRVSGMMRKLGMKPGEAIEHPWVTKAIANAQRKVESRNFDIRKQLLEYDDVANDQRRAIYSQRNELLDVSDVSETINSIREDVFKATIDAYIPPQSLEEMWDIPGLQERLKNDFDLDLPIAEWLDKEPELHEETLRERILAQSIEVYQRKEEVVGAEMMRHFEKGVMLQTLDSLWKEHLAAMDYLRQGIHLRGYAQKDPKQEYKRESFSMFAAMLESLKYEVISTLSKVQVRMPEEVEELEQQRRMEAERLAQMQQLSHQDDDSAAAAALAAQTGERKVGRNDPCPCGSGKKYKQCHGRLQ
# Chain of Sialic acid-binding Ig-like lectin 9 (Homo sapiens) (Q9Y336 whole entry): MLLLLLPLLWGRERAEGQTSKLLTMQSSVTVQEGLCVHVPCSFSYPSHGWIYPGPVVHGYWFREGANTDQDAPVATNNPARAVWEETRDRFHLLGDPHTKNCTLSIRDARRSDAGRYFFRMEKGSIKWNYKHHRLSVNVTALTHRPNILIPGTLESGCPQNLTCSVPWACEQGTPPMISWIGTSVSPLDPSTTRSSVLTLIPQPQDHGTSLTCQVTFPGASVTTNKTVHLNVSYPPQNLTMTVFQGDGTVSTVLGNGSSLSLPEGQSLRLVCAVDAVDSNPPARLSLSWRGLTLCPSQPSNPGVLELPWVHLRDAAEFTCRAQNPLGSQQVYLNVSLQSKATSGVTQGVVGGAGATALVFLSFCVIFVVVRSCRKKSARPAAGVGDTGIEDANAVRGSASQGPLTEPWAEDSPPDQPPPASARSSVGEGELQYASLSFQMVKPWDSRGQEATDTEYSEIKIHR
SMILES,Percent Effect [1],Percent Effect [2],Percent Effect [3],Percent Effect [4],Percent Effect (Trypanosoma cruzi),Percent Effect [5],Percent Effect [6],Percent Effect (Homo sapiens),Percent Effect [7],Percent Effect [8],Percent Effect [9]
Cc1noc([C@@H]2CCCN2C(=O)C2CCN(C(=O)C3CCC3)CC2)n1,-2.73%,5.48%,27.2%,-1.91%,-6.27%,0.909%,11.7%,27.9%,0%,5%,98.2%
O=C1COc2ccc(C(=O)NS(=O)(=O)c3ccc(F)cc3F)cc2N1,-2.51%,-7.89%,6.3%,-2.06%,2.15%,-4.32%,-1.78%,-9.03%,4.43%,3.7%,6.46%
CSc1ccc(-c2nc(CN3CCC(NC(C)=O)C3)c(C)o2)cc1 (stereo not given),-6.31%,-5.41%,0.887%,-0.709%,-4.25%,-3.33%,2.93%,18.4%,4.76%,7.32%,-1.88%
c1cc(CN2CCCC(c3noc(C4CC4)n3)C2)no1 (stereo not given),0.187%,-5.41%,-9.37%,9.04%,4.25%,-6.41%,4.32%,20.7%,3.45%,6.17%,-4.15%
CN(Cc1ccco1)C(=O)CN1CCCCC1Cn1cccn1 (stereo not given),1.65%,0%,6.46%,-9.17%,-1.27%,-2.74%,17.1%,-30.8%,4.76%,9.41%,-9.28%
O=C(Cc1ccc2c(c1)OCCO2)NC1CCN(CC(F)F)CC1,-6.42%,7.79%,6.85%,8.97%,-3%,0%,6.93%,-4.72%,3.88%,9.76%,-6.97%
Cc1cc(C(=O)N2CCc3nnc(N(C)C)cc3C2)c(C)n1C1CC1,-2.94%,3.8%,-0.0334%,0.611%,-0.513%,4.52%,16.1%,14%,8.33%,10.1%,-3.64%
Cc1nn(C)c(C)c1NC(=O)CN1CCc2c(nc(C3CC3)n2C)C1,0.84%,-5.41%,0.981%,13.1%,6.76%,-5.71%,4.14%,1.97%,-0.529%,7.32%,-8.76%
COc1ccc(C(C(=O)O)N2CCCN(C3CCCCC3)CC2)cn1 (stereo not given),-1.53%,13.5%,-8.59%,8.33%,6.55%,-6.2%,15.5%,-5.05%,2.15%,21%,-12.3%
Cc1ccc(C2COCCN2C(=O)c2ccc(N(C)C)cc2)o1 (stereo not given),-1.88%,10.7%,-8.36%,13.4%,3.02%,13.5%,15.9%,19.2%,2.73%,18.5%,-4.41%

# Source: ChEMBL document CHEMBL3988442, “University of Dundee, Small-Polar-MMV Screening Library” (2021)
